Reference: PubChem BioAssay (EPA / NIEHS)
Results filed as inconclusive are left out. Where a structure was tested more than once in an assay, its records may differ in their call. Calls of active or inactive are those of the source. Rule for the calls, unless noted: active = hit-call score of the fitted dose curve at least 0.9, where 1 is the maximum; inconclusive = response in the unintended direction; inactive = score below 0.9.

Key:
[1] = biological target: Estrogen receptor (Homo sapiens) (UniProt P03372); experiment: OT_ERa_GFPERaERE_0120: Odyssey Thera (OT) 2-hour HeLa Transcription Induction Assay for Estrogen Receptor (AID 2283382)
Sequence of Estrogen receptor (Homo sapiens) (P03372 whole entry, looked up): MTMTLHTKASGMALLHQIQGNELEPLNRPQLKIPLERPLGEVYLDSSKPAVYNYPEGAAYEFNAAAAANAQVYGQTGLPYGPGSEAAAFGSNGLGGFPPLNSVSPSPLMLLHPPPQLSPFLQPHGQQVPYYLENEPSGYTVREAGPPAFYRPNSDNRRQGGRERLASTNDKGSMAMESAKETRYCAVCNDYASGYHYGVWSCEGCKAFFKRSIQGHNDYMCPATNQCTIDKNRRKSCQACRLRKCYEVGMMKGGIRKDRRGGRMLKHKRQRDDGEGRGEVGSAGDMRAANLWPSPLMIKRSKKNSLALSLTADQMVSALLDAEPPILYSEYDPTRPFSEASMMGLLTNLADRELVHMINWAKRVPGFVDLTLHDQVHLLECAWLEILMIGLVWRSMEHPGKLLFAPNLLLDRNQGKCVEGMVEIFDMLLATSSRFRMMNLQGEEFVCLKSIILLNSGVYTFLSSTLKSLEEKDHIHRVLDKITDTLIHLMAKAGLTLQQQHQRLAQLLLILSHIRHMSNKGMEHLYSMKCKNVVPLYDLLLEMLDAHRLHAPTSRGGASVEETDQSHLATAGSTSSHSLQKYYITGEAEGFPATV
Procedure, shortened: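 HeLa cells were dosed for 2 h, then GFP reporter induction was quantified by fluorescence microscopy with high-content image analysis. Gain of signal fitted against DMSO baseline.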

[2] = biological target: Bile acid receptor (Homo sapiens) (UniProt Q96RI1); experiment: OT_FXR_FXRSRC1_0480: Odyssey Thera (OT) 8-hour HEK293T Protein-Complementation Assay for Farnesoid X receptor/SRC-1 Co-activator (AID 2283383)
Sequence of Bile acid receptor (Homo sapiens) (Q96RI1 whole entry, looked up, the tested form may be a part): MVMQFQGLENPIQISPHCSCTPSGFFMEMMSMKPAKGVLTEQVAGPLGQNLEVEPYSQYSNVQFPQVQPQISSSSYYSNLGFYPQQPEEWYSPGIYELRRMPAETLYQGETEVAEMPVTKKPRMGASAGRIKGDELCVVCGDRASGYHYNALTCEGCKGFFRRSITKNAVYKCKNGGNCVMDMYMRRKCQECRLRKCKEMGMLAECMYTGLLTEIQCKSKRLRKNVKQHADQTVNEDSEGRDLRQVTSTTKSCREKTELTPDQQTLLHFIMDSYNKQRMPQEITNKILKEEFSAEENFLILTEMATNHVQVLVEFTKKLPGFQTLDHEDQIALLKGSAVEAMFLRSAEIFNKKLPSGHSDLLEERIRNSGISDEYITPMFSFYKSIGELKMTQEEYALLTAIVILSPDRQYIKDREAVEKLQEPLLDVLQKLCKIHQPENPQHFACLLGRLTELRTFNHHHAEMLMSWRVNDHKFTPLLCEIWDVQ
Procedure, shortened: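 HEK293T protein-fragment complementation assay: FXR and SRC-1 coactivator are fused to reporter fragments, and their interaction restores a fluorescent reporter. Readout was taken 8 h after dosing, with gain of signal fit relative to DMSO.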

[3] = biological target: Retinoic acid receptor RXR-alpha (Homo sapiens) (UniProt P19793); experiment: OT_NURR1_NURR1RXRa_0480: Odyssey Thera (OT) 8-hour HEK293T Protein Complementation Assay for Nurr1/retinoid X receptor (RXR) (AID 2283385)
Sequence of Retinoic acid receptor RXR-alpha (Homo sapiens) (P19793 whole entry, looked up, the tested form may be a part): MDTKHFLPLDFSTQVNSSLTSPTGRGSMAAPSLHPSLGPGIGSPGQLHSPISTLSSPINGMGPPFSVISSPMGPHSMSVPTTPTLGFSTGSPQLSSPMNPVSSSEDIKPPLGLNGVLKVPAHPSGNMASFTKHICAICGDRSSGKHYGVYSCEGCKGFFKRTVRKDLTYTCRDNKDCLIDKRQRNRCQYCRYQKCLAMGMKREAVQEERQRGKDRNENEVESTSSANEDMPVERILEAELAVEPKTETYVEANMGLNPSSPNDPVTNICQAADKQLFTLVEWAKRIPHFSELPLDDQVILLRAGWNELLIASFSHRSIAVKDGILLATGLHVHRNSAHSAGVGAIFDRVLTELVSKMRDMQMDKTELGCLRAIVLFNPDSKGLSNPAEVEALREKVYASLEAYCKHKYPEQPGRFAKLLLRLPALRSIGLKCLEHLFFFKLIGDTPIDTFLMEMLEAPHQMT
Procedure, shortened: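 HEK293T cells expressing Nurr1 and RXRα fused to reporter fragments (protein-fragment complementation); fluorescence measured 8 h after dosing. Gain of signal fitted relative to DMSO.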

[4] = biological target: Retinoic acid receptor RXR-alpha (Homo sapiens) (UniProt P19793); experiment: OT_NURR1_NURR1RXRa_1440: Odyssey Thera (OT) 24-hour HEK293T Protein Complementation Assay for Nurr1/retinoid X receptor (RXR) (AID 2283386)
Procedure, shortened: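 HEK293T protein-fragment complementation of Nurr1 and RXRα fused to reporter fragments; compounds 24 h. Fluorescence gain from reconstituted reporter fitted versus DMSO.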

[5] = biological target: Peroxisome proliferator-activated receptor gamma (Homo sapiens) (UniProt P37231); experiment: OT_PPARg_PPARgSRC1_0480: Odyssey Thera (OT) 8-hour Protein-Complementation Assay for Peroxisome Proliferator-activated Receptor Gamma / SRC-1 Co-activator (AID 2283387)
Sequence of Peroxisome proliferator-activated receptor gamma (Homo sapiens) (P37231 whole entry, looked up, the tested form may be a part): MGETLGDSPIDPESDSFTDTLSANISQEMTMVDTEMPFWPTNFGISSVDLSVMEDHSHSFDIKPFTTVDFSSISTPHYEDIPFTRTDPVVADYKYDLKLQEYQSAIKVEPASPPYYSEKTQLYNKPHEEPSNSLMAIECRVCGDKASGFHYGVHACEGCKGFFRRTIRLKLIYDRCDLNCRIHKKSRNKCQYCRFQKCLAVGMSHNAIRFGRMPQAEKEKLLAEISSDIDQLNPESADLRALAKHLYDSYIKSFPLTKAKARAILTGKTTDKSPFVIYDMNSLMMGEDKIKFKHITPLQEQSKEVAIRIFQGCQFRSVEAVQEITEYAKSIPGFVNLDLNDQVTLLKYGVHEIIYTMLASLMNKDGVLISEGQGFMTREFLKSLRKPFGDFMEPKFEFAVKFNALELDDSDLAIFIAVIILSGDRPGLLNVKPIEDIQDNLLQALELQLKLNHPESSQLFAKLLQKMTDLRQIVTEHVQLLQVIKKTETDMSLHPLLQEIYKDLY
Procedure, shortened: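 Protein-fragment complementation in HEK293T: Venus YFP halves (residues 1-158, 159-239, mutated to IFP1/IFP2) fused to PPARg/SRC-1. 8 h exposure; N/C ratio at 488 nm; DMSO negative control.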

[6] = biological target: Peroxisome proliferator-activated receptor gamma (Homo sapiens) (UniProt P37231); experiment: OT_PPARg_PPARgSRC1_1440: Odyssey Thera (OT) 24-hour Protein-Complementation Assay for Peroxisome Proliferator-activated Receptor Gamma/ SRC-1 Co-activator (AID 2283388)
Procedure, shortened: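 HEK293T cells transiently transfected with PPARg and SRC-1 fused via (Gly4Ser)2 linker to split Venus YFP fragments (IFP1/IFP2) were dosed 24 h; fixed, Draq5-stained, imaged at 488/635 nm; nuclear/cytoplasmic fluorescence ratio scored versus DMSO baseline, gain-of-signal.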

[7] = CEETOX_H295R_OHPREG: CeeTox H295R High-throughput Steroidogenesis Assay for OH-Pregnenolone (OHPREG) (AID 2283434; active = hit-call score of the fitted dose curve at least 0.9, where 1 is the maximum; inactive = score below 0.9); details: actives raise or lower the signal
Procedure, shortened: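 Hormone levels in spent medium were measured by tandem mass spectrometry following liquid-liquid extraction. Cells (H295R) had been forskolin-stimulated (10 uM, 48 h) before a 48 h chemical exposure at 0.1% DMSO, with activity fitted in both directions against DMSO.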

[8] = CEETOX_H295R_OHPROG: CeeTox H295R High-throughput Steroidogenesis Assay for OH-Progesterone (OHPROG) (AID 2283435; active = hit-call score of the fitted dose curve at least 0.9, where 1 is the maximum; inactive = score below 0.9;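 for AC50: human adrenal H295R cells primed 48 h with 10 µM forskolin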); details: actives raise or lower the signal
Procedure, shortened: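 H295R adrenal cells prestimulated 48 h with 10 uM forskolin, then exposed 48 h to chemical (0.1% DMSO final). 17alpha-hydroxyprogesterone in medium quantified by HPLC-MS/MS; bidirectional fit versus DMSO, with MTT viability measured in the same wells.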

[9] = biological target: Bile acid receptor (Homo sapiens) (UniProt Q96RI1); experiment: OT_FXR_FXRSRC1_1440: Odyssey Thera (OT) 24-hour HEK293T Protein-Complementation Assay for Farnesoid X receptor/SRC-1 Co-activator (AID 2283384)
Procedure, shortened: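 HEK293T cells, 24 h after chemical dosing. FXR–SRC-1 coactivator interaction read as fluorescence from protein-fragment complementation of a split reporter. Gain of signal fitted against DMSO baseline.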

[10] = CEETOX_H295R_ANDR: CeeTox H295R High-throughput Steroidogenesis Assay for Androstenedione (ANDR) (AID 2283436; active = hit-call score of the fitted dose curve at least 0.9, where 1 is the maximum; inactive = score below 0.9); details: actives raise or lower the signal
Procedure, shortened: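 Read-out is androstenedione secreted into medium, measured by tandem mass spectrometry after liquid-liquid extraction. Cells were H295R, dosed for 48 h per modified OECD 456; activity fitted in both directions relative to DMSO.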

Measured: AC50

CCCCCCCCOC(=O)c1cc(O)c(O)c(O)c1
active: [1] 3.33 µM | [2] 63.6 µM | [4] 68.5 µM
inactive: [3] | [4] | [5] | [6] | [7] | [8]

Cc1oc2c(NC(=O)c3c(Cl)cccc3Cl)cccc2c1C(C)(C)O
active: [3] 12.6 µM | [7] 1.42 µM | [8] 3.07 µM
inactive: [1] | [2] | [5] | [6]

CCCOC(=O)c1cc(O)c(O)c(O)c1
inactive: [1] | [2] | [3] | [4] | [5] | [6]

CC(C)(C)c1cc(/C=C2\SC(N)=NC2=O)cc(C(C)(C)C)c1O
inactive: [1] | [3] | [4] | [5] | [6] | [7]
active: [9] 50 µM | [5] 77.1 µM | [6] 66 µM | [8] 0.67 µM

CN(C[C@@H](CC[N+]12CCC(C3CCCCC3)(CC1)CC2)c1ccc(Cl)c(Cl)c1)C(=O)c1cc(C(F)(F)F)cc(C(F)(F)F)c1
active: [2] 85.4 µM
inactive: [1] | [5] | [6]

CCO[Si](CCCNC(N)=O)(OCC)OCC
inactive: [1] | [9] | [3] | [5] | [6]

CCCCCCCCCCCO
inactive: [1] | [2] | [3] | [4] | [5] | [6]

Cc1cn([C@H]2C[C@H](N=[N+]=[N-])[C@@H](CO)O2)c(=O)[nH]c1=O
inactive: [1] | [2] | [3] | [4] | [5] | [6]

O=C(Nc1ccc(Cl)cc1)Nc1ccc(Cl)c(Cl)c1
active: [3] 12.5 µM | [7] 0.5 µM | [8] 0.418 µM
inactive: all other assays above

O=c1ccc2ccccc2o1
inactive: [1] | [2] | [3] | [4] | [5] | [6]

CN1C(=O)N(c2ccccc2Br)Cc2cnc(Nc3ccc4c(c3)OCC(CO)O4)nc21 (centres undefined)
inactive: [1] | [4] | [6] | [7] | [8]
active: [2] 0.34 µM | [3] 0.714 µM

Cc1c2ccccc2c(C)c2c1ccc1ccccc12
active: [2] 14.3 µM
not listed: [4] | [9]
inactive: all other assays above

Cc1ccc(C(C)C)cc1
inactive: [1] | [2] | [3] | [4] | [5] | [6]

Cc1cccc2ccccc12
inactive: [1] | [2] | [3] | [4] | [5] | [6]

CCN(Cc1cccnc1)C(=O)c1cccc(Cl)c1[C@]1(C)C(=O)N(Cc2ccc(OC)cc2OC)c2ccc(Cl)cc21
inactive: [1] | [3] | [4] | [5] | [6]
active: [2] 0.278 µM

COc1cc(C(=O)NC2CCN(C)CC2)ccc1Nc1ncc2c(n1)N(C1CCCC1)CC(F)(F)C(=O)N2C
inactive: [1] | [5] | [6]
active: [2] 11 µM | [3] 10.9 µM | [4] 11 µM

CC1=CC(=O)/C(=C(/C)O)C(=O)O1
inactive: [1] | [2] | [3] | [4] | [5] | [6]

CC[C@@H]1C[C@H](N(Cc2cc(C(F)(F)F)cc(C(F)(F)F)c2)C(C)=O)c2cc(C(F)(F)F)ccc2N1C(=O)OC(C)C
inactive: [1] | [3] | [4] | [5] | [6]
